Screens (PubChem)
Rows were chosen to be rich in hits. Some 2.8% of all compounds tested hit in one or more screens of this group.
HTT cytoprotect – Huntington cell model cytoprotection by ATP luminescence | PC12 HTT-Q103 induced, cytoprotection, ATP luminescence, 40 h | Potency, µM (doses to about 56.4 µM), without a hit: cytoprotection (ATP increase), usual class: activators | 230,000 tested, 0.14% active | AID 1471; also: % of control where 0% means no effect; nearly all actives have a fitted effect of over 45% in size
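Stable PC12 Q103-GFP cells in serum-supplemented, phenol red-free DMEM; induction by tebufenozide at 100 nM final; compound dose series; cell viability quantified luminescently from ATP.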
ATXN viability – reduces viability in counter-screen for ATXN expression inhibitors. Potency, µM (doses to about 56.7 µM), most hits filed as cytotoxic. 400,000 tested, 0.49% active. S2 cells (HEK-293 line with an ATXN2-luciferase reporter) viability, CellTiter-Fluor protease fluorescence, 24 h; also: nearly all actives have a fitted effect of over 40% in size
ATXN2 expr inh – reduces ATXN2 reporter expression in HEK-293 cells; Potency, µM (top dose mostly 57 µM), for inactives: at the highest dose activity change, negative = inhibition, usual class: inhibitors; 360,000 tested, 0.72% active; HEK-293 ATXN2-luciferase reporter, luminescence, 24 h; also: % is scaled to controls: 0 for no effect and ±100 for the full control effect; nearly all actives have a fitted effect of over 55% in size
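ATXN2-luciferase reporter cells (luciferase flanked by upstream and downstream ATXN2 gene portions) were treated 24 h at 37 °C with compounds at up to 57 uM. SteadyGlo luminescence gave expression; GF-AFC fluorescence gave viability.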
HepG2 viability – kills HepG2 cells in TGF-b inhibitor counter-screen; HepG2 CAGA-GFP viability, ATP luminescence, 18 h; Potency, µM (series often up to 46.1 µM), for inactives: at the top dose activity change, negative = cytotoxicity, hits mostly cytotoxic; 410,000 tested, 0.76% active; AID 588856
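CellTiter-Glo luminescence gave cytotoxicity after 18 hours at 37 degrees C. The cells were HepG2 CAGA-GFP in 1% FBS DMEM, stimulated with 500 pg/mL TGF-beta after compound addition. %Activity was normalised to no-cell wells (complete cell-killing) and DMSO (no toxicity), and curves were fitted and classified.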
HTT aggregate – mutant huntingtin aggregation inhibition. PC12 HttQ103-GFP aggregates, Acumen cytometry, 40 h. Potency, µM (series often up to 46.1 µM), for the others: at the highest dose activity change, negative = inhibition, actives largely listed as inhibitors. 220,000 tested, 1.1% active; also: % is scaled to controls: 0 for no effect and ±100 for the full control effect; nearly all actives have a fitted effect of over 60% in size
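Multiplexed with ATP-based cell death, this channel scores GFP aggregates in PC12 cells expressing inducible HTTex1-Q103-GFP. Induction used 100 nM tebufenozide; compounds were tested in concentration series.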
TGFb SMAD3 inh – inhibitors of TGF-b signaling; HepG2 CAGA-GFP TGF-b/SMAD3 reporter, GFP fluorescence, 18 h; TGF-beta stimulated, 500 pg/mL final; Potency, µM (highest dose often 46.1 µM), for the others: at the top dose activity, negative = inhibition, hits mostly inhibitors; 410,000 tested, 1.2% active; also: % is scaled to controls: 0 for no effect and ±100 for the full control effect; nearly all actives have a fitted effect of over 65% in size
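Inhibition of TGF-beta-driven CAGA-GFP reporter expression in HEPG2 cells is measured by cellular GFP fluorescence after 18 h stimulation with 500 pg/mL recombinant TGF-beta in 1% FBS medium at 37 degrees C.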
Starred values were filed as active, the others as inactive; [ ] = dose if it differs, or a comment. Calls follow the shape of the dose curve; as a rule, active = well fitted curve in the direction sought with a large enough effect; inconclusive = small, poorly fitted or top-dose-only effect, or another doubt; inactive = no such curve, though single readings can be large; an effect the other way counts as inactive or inconclusive. Potency is read from the fitted curve at half-maximal effect.

Screening C=CCOC(=O)C(C(C)=O)C(NC(=O)OC)c1ccc2ccccc2c1 (stereo unspecified) returned HTT cytoprotect 3.5%[10 µM].
Cc1ccc(C(c2ccccc2)c2c(C)[nH]c3ccccc23)s1 (stereo unspecified) was read as ATXN viability inconclusive, ATXN2 expr inh inconclusive, HepG2 viability -99.3% and TGFb SMAD3 inh 14.1µM*.
For COc1nc(OC)nc(Oc2ccc(Cl)cc2[N+](=O)[O-])n1 the results were ATXN viability inactive, ATXN2 expr inh 3.5%, HepG2 viability -3.7%, HTT aggregate 14.1% and TGFb SMAD3 inh 9.8%.
Screening COc1ccc(Cn2c(SCc3cc(C)ccc3C)nc3cc(OC)c(OC)cc3c2=N)cc1 returned HTT cytoprotect -74.3%[10 µM], HepG2 viability 10µM*, HTT aggregate 3.16µM* and TGFb SMAD3 inh -4.0%.
Screening CCCCCCN(C(=O)CCl)c1ccccc1 returned HTT cytoprotect 16.6%[10 µM], ATXN viability inconclusive, HepG2 viability -114.6%, HTT aggregate -6.7%[9.22 µM] and TGFb SMAD3 inh 22.4µM*.
For CC(=O)c1sc(NC(=O)CCCc2nc3ccccc3c(=O)[nH]2)nc1-c1ccccc1 the results were ATXN viability inactive, HepG2 viability 11.2µM* and TGFb SMAD3 inh 20µM*.
For COc1cc2c(cc1OC)C(c1ccc(-c3cc(Cl)ccc3Cl)o1)=NCC2 the results were HTT cytoprotect -52.0%[10 µM], ATXN viability inconclusive, ATXN2 expr inh inconclusive, HepG2 viability -31.8%, HTT aggregate 4.7% and TGFb SMAD3 inh -0.3%.
For O=C1[C@H](Cc2ccccc2)NC/C=C\C[C@H](c2ccco2)N1Cc1ccccc1 the results were HepG2 viability 1.0% and TGFb SMAD3 inh -7.6%.
CN(Cc1ccccc1)c1ccc2nnc(-c3ccccc3)n2n1 was read as ATXN viability inactive, ATXN2 expr inh -15.8%, HepG2 viability -15.2%, HTT aggregate 35.5µM* and TGFb SMAD3 inh -0.7%.
Screening O=C(NCc1ccccn1)c1cnn(-c2ncc3c(n2)-c2ccccc2CC3)c1C1CC1 returned ATXN viability inactive.
For CC(C)CN(C(=O)CN(C)S(=O)(=O)c1ccc(Cl)cc1)C1CCS(=O)(=O)C1 (stereo unspecified) the results were ATXN viability inactive, ATXN2 expr inh -0.4%, HepG2 viability 2.3% and TGFb SMAD3 inh inconclusive.
Screening COc1ccc(-c2c(C3C4C=CCC(C)C4C(=O)N3Cc3ccccc3)ccc3ccccc23)cc1 (stereo unspecified) returned HepG2 viability -1.1% and TGFb SMAD3 inh -2.6%.
For N=c1sccn1CC(=O)Nc1cccc(S(=O)(=O)N2CCCCCC2)c1 the results were HTT cytoprotect -42.0%, ATXN viability 15.8µM*, HepG2 viability 0.5%, HTT aggregate -9.7% and TGFb SMAD3 inh -1.6%.
`CSc1cccc(-c2nnc(NC(=O)c3ccc4c(c3)OCCO4)o2)c1` gave HepG2 viability -5.5% and TGFb SMAD3 inh -1.5%.
CC(=O)OC1C(C)OC(Oc2c(-c3ccc(O)cc3)oc3cc(O)cc(O)c3c2=O)C(O)C1OC(C)=O (stereo unspecified) was read as ATXN2 expr inh 0.8%.
Screening Cc1cc(Br)cc2c1N(Cc1ccccc1OC(C)C)C(=O)C2=O returned HepG2 viability 10µM*.
For Cn1c2c(c(=O)n(C)c1=O)C(CC(=O)Nc1ccccc1)C(=O)N2 (stereo unspecified) the results were HTT cytoprotect -6.7%[0.074 µM], ATXN viability inactive, ATXN2 expr inh 0.6%, HepG2 viability 4.1%, HTT aggregate 5.01µM* and TGFb SMAD3 inh 0.0%.
`COc1ccccc1-c1cc2nc(-c3ccccc3)cc(N3CCN(C(=O)c4ccco4)CC3)n2n1` gave ATXN viability inconclusive, ATXN2 expr inh 12.6µM*, HepG2 viability 5.8% and TGFb SMAD3 inh 15.2%.
For CCN(CC)COC(=S)S the results were HTT cytoprotect -32.2%[10 µM].
CCOC(=O)CCN1C(=O)[C@H]2[C@H]3[C@H](O)[C@H](O)C/C(=N/NC(=O)OCc4ccccc4)[C@@H]3CC[C@@H]2C1=O was read as HTT cytoprotect 0.0%[10 µM].
O=C(O)c1cc2c(ccc3ccccc32)o1 was read as HTT cytoprotect -36.0%, ATXN viability inactive, ATXN2 expr inh -2.6%, HepG2 viability -20.0%, HTT aggregate 17.8µM* and TGFb SMAD3 inh 22.6%.
`COc1ccc(-c2nc3ccc(C)cn3c2Cc2cccc(Cl)c2)cc1OC` gave ATXN2 expr inh -36.0%, HepG2 viability -27.6% and TGFb SMAD3 inh -13.7%.
`COc1ccc([C@H]2/C=C\CN(C(=O)C3CCCC3)[C@@H](C)C(=O)N2Cc2ccc(F)cc2)cc1` gave ATXN viability 20µM*, ATXN2 expr inh inconclusive, HepG2 viability -11.8% and TGFb SMAD3 inh -9.7%.
`O=C(NCc1ccc(Cl)cc1)c1ccc(-c2ccccc2C(F)(F)F)o1` gave ATXN viability inactive, ATXN2 expr inh -16.7%, HepG2 viability -58.5%, HTT aggregate -7.7% and TGFb SMAD3 inh 15.8µM*.
For Cc1cc(C(=O)COC(=O)c2cc(O)c3ccccc3c2O)c(C)n1CC1CCCO1 (stereo unspecified) the results were HTT cytoprotect -121.6%, ATXN viability inconclusive, ATXN2 expr inh -16.8%, HepG2 viability -29.8%, HTT aggregate -17.3% and TGFb SMAD3 inh 14.1µM*.
For CCN(CCNCC(O)COc1ccccc1C(C)C)c1cccc(C)c1 (stereo unspecified) the results were ATXN2 expr inh inconclusive, HepG2 viability 15.8µM* and TGFb SMAD3 inh inconclusive.
`CCOC(=O)/C(=C\c1ccc(OC(F)F)cc1)C1=Nn2c(nnc2-c2ccc(Cl)cc2)SC1` gave ATXN viability inconclusive, ATXN2 expr inh inconclusive, HepG2 viability 2.51µM*, HTT aggregate inconclusive and TGFb SMAD3 inh 3.98µM*.
For COC(=O)C1=C(C)N(Cc2ccccc2)C(=S)N[C@H]1c1ccc(Br)cc1 the results were ATXN viability inconclusive, ATXN2 expr inh inconclusive, HepG2 viability -1.4% and TGFb SMAD3 inh 12.6µM*.
For CCOC(=O)c1ccc(N2C(=O)c3[nH]nc(-c4ccc(OCC)cc4)c3C2c2cccs2)cc1 (stereo unspecified) the results were ATXN viability inconclusive, ATXN2 expr inh inconclusive, HepG2 viability -20.4% and TGFb SMAD3 inh inconclusive.
